Results published in PubChem BioAssay (Tox21).
Inconclusive results are not listed. Active and inactive are the calls of the source. Calls come from the whole dose curve; as a rule, active = well fitted cell-killing curve with a large enough effect in the repeat runs; inconclusive = weak or mixed curves, or effect the other way; inactive = flat fitted curve, though single readings scatter.

assay: qHTS assay to identify small molecule that activate the aryl hydrocarbon receptor (AhR) signaling pathway - cell viability counter screen (AID 743086); settings: HepG2-AhR-luc viability, CellTiter-Fluor, 24 h; series mostly up to 70.3 µM; viability change, negative = cytotoxic: at the top concentration;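 note: HepG2 liver cells carrying the AhR DRE luciferase reporter; nearly all actives have a fitted effect of over 45% in size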
Source text: U.S. Tox21 Program National Center for Advancing Translational Sciences [NCATS] NIH Chemical Genomics Center [NCGC] U.S. Environmental Protection Agency [EPA] National Institutes of Environmental Health Sciences [NIEHS] National Toxicology Program [NTP] U.S. Food and Drug Administration [FDA] Tox21 Assay overview: The Aryl hydrocarbon Receptor (AhR), a member of the family of basic helix-loop-helix transcription factors, is crucial to adaptive responses to environmental changes. AhR mediates cellular responses to environmental pollutants such as aromatic hydrocarbons through induction of phase I and II enzymes but also interacts with other nuclear receptor signaling pathways A cell based HepG2-AhR-luc assay (HG2L7.5c1 cell line, developed by Dr. Michael S. Denison, University of California at Davis) was used to assess the activation of AhR. HepG2 (human hepatocellular carcinoma) cells were stably transfected with an Ah receptor-responsive firefly luciferase reporter gene plasmid containing 20 dioxin responsive elements and luciferase reporter gene. Increased luciferase activity can be used to identify the compounds that induce AhR activation. The cytotoxicity of the compounds screened against the HepG2-AhR-luc cell line was tested in parallel by measuring the cell viability using CellTiter-Fluor assay in the same wells.
Tox21 Assay Protocol Summary: 4000 cells in 5 uL/well were dispensed into white wall/solid bottom 1536-well plates using a Multidrop Combi (Thermo Fisher Scientific Inc., Waltham, MA) dispenser. After the assay plates were incubated at 37C for 5 h, 23 nL of compound or DMSO vehicle was transferred to the assay plates by a pintool station (Kalypsys, San Diego, CA). The plates were incubated at 37C for 24 hr. For cell viability measurement, 1 ul/well of CellTiter-Fluor reagent (Promega, Madison, WI) was added into the assay plates using a Flying Reagent Dispenser (FRD) (Aurora Discovery, CA),and then the assay plates were incubated at 37C for 30 min. The fluorescence intensity in the plates was measured using a ViewLux plate reader (PerkinElmer, Shelton, CT), followed by the addition of 4 uL of ONE-Glo Luciferase Assay reagent (Promega) using an FRD (Aurora Discovery). After the assay plates were incubated at room temperature for 30 min, luminescence intensity was measured using a ViewLux plate reader (Perkin Elmer).
% is set by controls: 0 for no effect and ±100 for the full control effect.

Row | Compound | outcome | viability change, negative = cytotoxic
1 | OCC(O)CCl (stereo not given) | inactive | –
2 | Cc1cccc(C)c1N | inactive | –
3 | CCCOC(=O)c1ccccc1C(=O)OCCC | inactive | –
4 | CCCCCCCCCCCCCCCCCC(=O)O | inactive | –
5 | N#Cc1ccccn1 | inactive | –
6 | O=S(=O)(O)OOS(=O)(=O)O | inactive | –
7 | FC(F)(F)c1ccc(Cl)cc1 | inactive | –
8 | C=CC(=O)OCC(CC)CCCC (stereo not given) | inactive | –
9 | CNc1cnn(-c2cccc(C(F)(F)F)c2)c(=O)c1Cl | inactive | –
10 | Nc1cc(Cl)cc(Cl)c1 | inactive | –
11 | CN(C)NC(=O)CCC(=O)O | inactive | –
12 | C=CC(=O)OCCCCCC(C)C | inactive | –
13 | O=C/C=C/c1ccccc1 | inactive | –
14 | C[C@H]1C(=O)O[C@@H]2CCN3CC=C(COC(=O)[C@](C)(O)[C@]1(C)O)[C@H]23 | inactive | –
15 | C[C@]12CC[C@H](O)CC1=CC[C@@H]1[C@@H]2CC[C@]2(C)C(=O)CC[C@@H]12 | inactive | –
16 | OC[C@@H](O)[C@H]1O[C@@H]2O[C@H](C(Cl)(Cl)Cl)O[C@@H]2[C@H]1O | inactive | –
17 | Cc1ccccc1N | inactive | –
18 | CC[N+](=O)[O-] | inactive | –
19 | CC(C)(C)C(=O)CCl | inactive | –
20 | CN(C)C(=O)C(c1ccccc1)c1ccccc1 | inactive | –

Row | Compound | outcome | viability change, negative = cytotoxic
21 | Cl[C@H]1OCCO[C@@H]1Cl | inactive | –
22 | Nc1ccc(N)cc1 | – | -1.41% (inactive)
23 | CNC(=O)O/N=C/C(C)(C)SC | inactive | –
24 | COc1cc(-c2ccc(N)c(OC)c2)ccc1N | inactive | –
25 | O=[N+]([O-])c1ccc(Cl)c(Cl)c1 | inactive | –
26 | CN1C(=O)CCS(=O)(=O)C1c1ccc(Cl)cc1 (stereo not given) | inactive | –
27 | [N-]=[N+]=CC(=O)OC[C@H](N)C(=O)O | inactive | –
28 | CCNc1nc(Cl)nc(NC(C)C)n1 | inactive | –
29 | CCOP(=S)(OCC)Oc1ccc([N+](=O)[O-])cc1 | inactive | –
30 | CNCC(O)c1ccc(O)cc1 (stereo not given) | inactive | –
31 | COc1nc(NC(C)C)nc(NC(C)C)n1 | inactive | –
32 | O=[N+]([O-])c1ccc(Cl)cc1 | inactive | –
33 | C=CCN=C=S | inactive | –
34 | O=C(O)c1cc(Oc2ccc(C(F)(F)F)cc2Cl)ccc1[N+](=O)[O-] | inactive | –
35 | Sc1ccccc1 | inactive | –
36 | OCCCCO | inactive | –
37 | Clc1cnc(Oc2ccc(Oc3ncc(Cl)cc3Cl)cc2)c(Cl)c1 | inactive | –
38 | O=C(O)Cc1ccccc1 | inactive | –
39 | C=CC#N | inactive | –
40 | CCOc1ccc(N)cc1 | inactive | –
